Assay results from PubChem BioAssay AID588342 (National Center for Advancing Translational Sciences (NCATS), 2011).
The campaign covered roughly 360,000 compounds. About 25,000 (6.9%) were called active. Inconclusive results (about 9%) are left out. This excerpt belongs to a sample that is enriched for actives. Values without a mark were called inactive. Calls follow the shape of the dose curve; as a rule, active = well fitted inhibition curve with a large enough effect; inconclusive = small, poorly fitted or top-dose-only effect; inactive = flat fitted curve, though single readings scatter.

Target: Luciferin 4-monooxygenase (Photinus pyralis) (UniProt P08659)
Test: qHTS profiling assay for firefly luciferase inhibitor/activator using purifed enzyme and Km concentrations of substrates (counterscreen for miR-21 project); also: nearly all actives have a fitted effect of over 55% in size;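 as to activity change, negative = inhibition: plate controls were vehicle for no effect and reference inhibitor for full effect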
Conditions: purified FLuc, luminescence inhibition; series mostly up to 57.5 µM; activity change, negative = inhibition: at the top concentration
Procedure, shortened: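 Purified P. pyralis luciferase (10nM final) with 10uM D-luciferin and 10uM ATP (Km levels) in 50mM Tris acetate pH 7.5, 10mM Mg acetate, 0.01% Tween-20, 0.05% BSA; qHTS 6-point titration, ~60 µM downward; luminescence read.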
Potency is read from the fitted curve at half-maximal effect.

Sequence of Luciferin 4-monooxygenase (Photinus pyralis) (P08659 whole entry, looked up): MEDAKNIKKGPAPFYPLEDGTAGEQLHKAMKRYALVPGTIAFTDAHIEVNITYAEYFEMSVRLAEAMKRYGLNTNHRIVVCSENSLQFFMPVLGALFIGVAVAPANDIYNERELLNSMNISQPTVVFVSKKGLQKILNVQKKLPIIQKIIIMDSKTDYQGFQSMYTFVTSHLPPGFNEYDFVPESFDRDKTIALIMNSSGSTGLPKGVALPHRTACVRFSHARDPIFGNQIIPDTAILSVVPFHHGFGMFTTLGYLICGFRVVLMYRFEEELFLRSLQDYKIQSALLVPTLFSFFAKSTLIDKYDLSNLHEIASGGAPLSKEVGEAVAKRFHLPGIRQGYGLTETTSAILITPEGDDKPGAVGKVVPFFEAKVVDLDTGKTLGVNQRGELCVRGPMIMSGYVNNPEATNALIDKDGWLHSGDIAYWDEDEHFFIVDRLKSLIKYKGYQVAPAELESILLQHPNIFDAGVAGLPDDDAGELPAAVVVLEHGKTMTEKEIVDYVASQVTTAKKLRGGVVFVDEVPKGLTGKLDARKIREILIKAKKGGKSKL

| SMILES | activity change, negative = inhibition [%] | Potency |
| --- | --- | --- |
| Oc1ccccc1N1CCN(c2ncnc3sc(-c4ccccc4)cc23)CC1 | -11.7 | – |
| COC(=O)c1ccc(C)c(NC(=O)C2CC(=O)N(C3CCCC(C)C3C)C2)c1 (stereo not given) | 2.82 | – |
| C=CCNc1ncnc2ccc(Br)cc12 | -1.56 | – |
| COc1ccc(-c2csc(NC3OC(=O)c4ccccc43)n2)cc1 (stereo not given) | – | 6.75 µM (active) |
| CC(C)(C)c1cc2cccnc2n1Cc1ccccc1 | -1.13 | – |
| C=CCSc1nsc(NC(=O)Nc2cccc(C(C)=O)c2)n1 | – | 15.1 µM (active) |
| COc1ccc(CCNC(=O)COC(=O)Cc2cccc(F)c2)cc1 | -0.275 | – |
| Cc1cc(C(=O)CCl)c(C)n1CC1COc2ccccc2O1 (stereo not given) | -10.4 | – |
| COc1ccc(C(=O)CC(=O)c2ccc(C)cc2)c(O)c1 | – | 21.3 µM (active) |
| Cc1c(Cl)cccc1-c1ccc(CNCCCSc2nnnn2C)o1 | -8.45 | – |
| COc1ccc(/C=C2\SC(=S)N(CCC(=O)Nc3cccc(C(=O)O)c3)C2=O)cc1OC | – | 6.75 µM (active) |
| Cc1ccc2oc3c(c(=O)c2c1)C(c1ccc([N+](=O)[O-])cc1)N(CCCN1CCOCC1)C3=O (stereo not given) | -5.94 | – |
| O=C(Nc1ccc(Br)cc1)c1cc2nc(-c3ccccc3)cc(-c3ccccc3)n2n1 | 4.76 | – |
| O=C(NCc1ccco1)c1cccn2c(=O)c3c4c(sc3nc12)CCCC4 | -11.7 | – |
| CCC(=O)c1cc(F)ccc1OCC(=O)Nc1ccc2c(c1)OCCO2 | -1.51 | – |
| CCOC(=O)C1=C(c2ccccc2)Nc2ncnn2C1c1ccc(Cl)cc1 (stereo not given) | -10 | – |
| CCOc1ccccc1NC(=O)Cn1c(=O)n(Cc2ccco2)c(=O)c2sc3ccccc3c21 | 2.58 | – |
| O=C(Cc1ccccc1)Nc1ccc(C(=O)Nc2ccccc2C(=O)O)cc1 | -0.802 | – |
| CCn1c(SCC(=O)c2ccc(Cl)s2)nnc1-c1cccs1 | – | 16.9 µM (active) |
| ClC1(Cl)CC1CSc1ncn[nH]1 (stereo not given) | -2.98 | – |
| CCc1ccc2ncc3c(-c4ccc(C)cc4)nn(CC(=O)NCc4ccccc4)c3c2c1 | 2.49 | – |
| COC(=O)c1ccc(CSc2ccc(S(=O)(=O)N3CCCCC3)cn2)cc1 | 0.326 | – |
| Cc1ccc2ncc(C(=O)Nc3ccc(OC(F)(F)F)cc3)c(=O)n2c1 | -5.88 | – |
| Cc1ccc(CNC(=O)CCC(=O)N2Cc3ccccc3Oc3ncccc32)cc1 | -8.22 | – |
| O=C(Nc1cn(-c2ccccc2)nc1-c1ccccc1)c1ccccc1 | – | 15.1 µM (active) |
| O=C(CN1CCSCC1)N/N=C/c1ccc(Cl)cc1 | -17.5 | – |
| COc1cccc(C(=O)c2sc3nc(-c4ccccc4)cc(C(F)(F)F)c3c2N)c1 | -0.554 | – |

| SMILES | activity change, negative = inhibition [%] | Potency |
| --- | --- | --- |
| COc1ccc(OC)c(CNC(=O)Cn2nc(C)c3c(C)n(-c4ccc(C)cc4)nc3c2=O)c1 | 1.75 | – |
| CCOCCCNc1c(CC)c(C)c(C#N)c2nc3ccccc3n12 | 0.35 | – |
| COC(=O)C1=C(c2ccccc2)c2ccccc2S(=O)(=O)N1CC(=O)Nc1ccccc1C(F)(F)F | -1.53 | – |
| O=C(NC(=S)Nc1ccc(Cl)cc1Cl)C1CC1 | – | 21.3 µM (active) |
| Cc1nnsc1C(=O)NCc1c(F)cccc1Cl | -1.24 | – |
| CCCc1nnc(NC(=O)CCC(=O)NC2CC2)s1 | 0.134 | – |
| CCOCCCNC(=O)c1cn(CC)c2ccc(S(=O)(=O)N3CCc4ccccc4C3)cc2c1=O | 3.89 | – |
| Cc1ccc(C(=O)N2c3ncnn3C3(CCCCC3)[C@@H]3CCCC[C@@H]32)cc1 | -11.4 | – |
| O=C1C(C=NCC2CCCO2)=C(O)c2ccccc21 (stereo not given) | – | 19 µM (active) |
| CC(C)Cc1nnc(NC(=O)CCNC(=O)c2ccccc2Cl)s1 | -0.694 | – |
| O=C(/C=C\c1ccc2c(c1)OCO2)NC1(C(=O)Nc2ccc3c(c2)OCCO3)CCCCC1 | -3.09 | – |
| COc1ccc(OC)c(NC(=O)CSC2=Nc3ccccc3C3=NC(CC(=O)NCc4ccc(F)cc4)C(=O)N23)c1 (stereo not given) | -11 | – |
| O=C(CCc1cn(Cc2ccc(F)cc2)c2ccccc12)NC1CCCCC1 | -1.23 | – |
| COc1ccc2nc(NC(=O)c3ccc(Br)s3)sc2c1 | – | 3.01 µM (active) |
| COc1cccc2sc(Nc3nc(C)c(C(C)=O)s3)nc12 | – | 6.75 µM (active) |
| CSc1nnc2ccc(-c3ccc(C)cc3)nn12 | -14.2 | – |
| O=C1/C(=C/c2cccs2)SC(=S)N1C1CCS(=O)(=O)C1 (stereo not given) | -10.5 | – |
| CCOC(=O)CSc1nnc(NC(=O)c2cccc(S(=O)(=O)N3CCCC3)c2)s1 | – | 23.9 µM (active) |
| O=c1cc(CSc2ncn[nH]2)[nH]c2ccc(F)cc12 | 7.8 | – |
| COc1ccc(C2=Nc3cc(C)ccc3OC2)cc1 | – | 0.379 µM (active) |
| COc1ccccc1-c1cc(C(=O)N2CCCCC2)no1 | – | 5.36 µM (active) |
| O=C(Nc1c2c(nc3ccccc13)CCCC2)c1ccccc1Br | -0.545 | – |
| COc1ccc(C2=CC(c3cccc(OC)c3)n3nnnc3N2)cc1 (stereo not given) | -2.1 | – |
| CC(=O)c1ccc(NC(=O)CSc2nc(-c3ccccc3F)nc3c2c(=O)n(C)c(=O)n3C)cc1 | 4.57 | – |
| CCCCC/C=C/C1=CC(=O)C[C@H](c2ccc(Cl)cc2)C1 | -0.231 | – |
| CCc1noc(C)c1C(=O)N1CCN(S(=O)(=O)c2cccc(C(F)(F)F)c2)CC1 | 4.82 | – |
| CCOc1cc(C2c3c(-c4ccc(Br)cc4)n[nH]c3C(=O)N2c2ccc(Cl)cc2)ccc1O (stereo not given) | 18.5 | – |

| SMILES | activity change, negative = inhibition [%] | Potency |
| --- | --- | --- |
| C=CCn1c(SCC(=O)NC(=O)Cc2ccccc2)nc2ccccc2c1=O | 2.08 | – |
| CCN(CC)CCNC(=O)c1ccc(NS(=O)(=O)c2ccc3c(c2)OCCO3)cc1 | 5.41 | – |
| O=C(CSc1cccc[n+]1[O-])c1ccc(-c2ccccc2)cc1 | – | 19 µM (active) |
| Cc1ccc(C)c(CNC(=O)c2cc3ccccn3n2)c1 | -5.12 | – |
| N#C/C(=C(/O)Cc1cccc2ccccc12)c1nc2ccccc2s1 | 0.936 | – |
| COC(=O)[C@]1(S(=O)(=O)c2ccccc2)C[C@@H]2ON=C(c3ccc(OC)cc3)[C@@H]2C1 | -11.7 | – |
| Cc1nc(-c2ccc([N+](=O)[O-])cc2)c(-c2ccccc2)o1 | -0.124 | – |
| CCN(CCCNC(=O)CSc1cc(=O)n(C)c2cc(Cl)ccc12)c1cccc(C)c1 | -14.8 | – |
| Cc1cccc(NC(=O)c2ccc3nc(C(C)C)oc3c2)c1C | 4.06 | – |
| O=C(OCc1cc(=O)n2ccsc2n1)C1(c2ccc(Cl)cc2)CC1 | 2.5 | – |
| CSc1ncccc1C(=O)NCc1ccccc1Cl | 4.91 | – |
| Cc1ccccc1CNC(=O)CCc1cn(Cc2ccccc2C)c2ccccc12 | -9.27 | – |
| COCc1nnc(NC(=O)c2ccc3c(c2)OCO3)s1 | – | 23.9 µM (active) |
| Cc1cccc(C(=O)NCC(=O)OCC(=O)N(C)CC(=O)Nc2ccccc2Cl)c1 | 5.48 | – |
| Cc1ccc2c(c1)c1c(c(=O)n(-c3ccccc3)c(=O)n1CC(=O)c1ccc(Cl)cc1)n2C | -3.33 | – |
| CCCN(CCC)CCNC(=O)Cn1cnc2sc(C)c(S(=O)(=O)N3CCC(C)CC3)c2c1=O | 0.958 | – |
| Cc1ccccc1NC(=O)c1cc2c([nH]c1=O)CC(C)(C)CC2=O | -15.2 | – |
| CCOC(=O)c1ccc(Nc2cc(C)nc3nc(C)nn23)cc1 | 4.41 | – |
| COc1ccc(CCNC(=O)c2cn(C)c3ccc(S(=O)(=O)N(C)C4CCCCC4)cc3c2=O)cc1OC | -1.48 | – |
| CCOC(=O)c1c(C)[nH]c(C)c1S(=O)(=O)N1CCC(C(=O)Nc2ccc(C)c(Cl)c2)CC1 | 2.93 | – |
| COc1cc(OC)cc(C(=O)OCC(=O)Nc2ccc(F)cc2F)c1 | -1.29 | – |
| Cc1ccc(S(=O)(=O)N2CCOCC2)cc1NC(=O)COC(=O)c1cnccn1 | 4.43 | – |
| Cc1cc(OC(C)C(=O)Nc2sc3c(c2C(N)=O)CCCC3)ccc1Cl (stereo not given) | -2.53 | – |
| Cc1ccc(Cl)cc1NC(=O)CSc1nccn1C | -1.57 | – |
| COC(=O)c1ccc(NC(=O)c2cc(Cl)ccc2OC)cc1 | -7.08 | – |
| O=C(N/N=C/c1sc(N2CCCCC2)nc1-c1cccs1)c1cccnc1 | – | 21.3 µM (active) |
| CC[N+]1(CC)CC2=Cc3ccccc3CC2C1 (stereo not given) | -0.581 | – |

| SMILES | activity change, negative = inhibition [%] | Potency |
| --- | --- | --- |
| CCc1cc2c(cc3c(=O)n(CC(=O)NCCc4ccc(OC)c(OC)c4)ncn32)s1 | -4.14 | – |
| COC(=O)Cc1ccc(OC(=O)C2CCN(S(=O)(=O)c3ccc(OC)c(OC)c3)CC2)cc1 | 1.97 | – |
| Cc1cc2nc(-c3ccc(NC(=O)c4cccnc4)cc3)oc2cc1C | – | 6.75 µM (active) |
| CCOC(=O)N/N=C/c1cccnc1 | 6.17 | – |
| COc1ccc(C(=O)NCC(c2ccc(N(C)C)cc2)N2CCc3ccccc32)c(OC)c1 (stereo not given) | -7.32 | – |
| O=C(CSc1ccc(-c2ccco2)nn1)NCc1ccc2c(c1)OCO2 | -18 | – |
| COc1ccc(NC(=O)c2cnc(NS(=O)(=O)c3ccccc3)nc2)cc1 | 0.658 | – |
| CCOC(=O)c1sc(/N=C/Nc2nc(C)c(C(=O)OCC)s2)nc1C | 4.82 | – |
| COc1ccc2c(Sc3ccc(C)cc3)c(C(=O)NC(C)c3ccccc3)[nH]c2c1 (stereo not given) | 3.3 | – |
| Cc1ccc(NC(=O)C(C)OC(=O)Cc2c[nH]c3ccccc23)cc1S(=O)(=O)N1CCOCC1 (stereo not given) | -1.54 | – |
| O=S(=O)(c1ccc(Br)cc1)c1nnn2c1nc(NC1CCCCCC1)c1sccc12 | -3.5 | – |
| CCOc1ccc(OCC)c(Nc2nc3ccccc3n3nnnc23)c1 | -4.04 | – |
| COc1ccc(C2NC(=O)N(C)C3=C2C(=O)N(c2ccc(C(=O)O)cc2)C3)cc1 (stereo not given) | -6.88 | – |
| Cc1nn(C)cc1/C=C1\CCC/C(=C\c2cn(C)nc2C)C1=O | – | 26.9 µM (active) |
| CN1c2ccc(Cl)cc2-c2nc(SCC(=O)Nc3cc(F)ccc3F)ncc2S1(=O)=O | -11.9 | – |
| CN(C)c1ccc(NC(=O)c2ccncc2)c2ccccc12 | 2.99 | – |
| NC(=O)CC[C@@H]1NC(=O)[C@@H]2CCCN2C(=O)c2cc([N+](=O)[O-])cc(F)c2NCCC[C@@H](C(N)=O)NC1=O | -0.328 | – |
| COc1ccc(/C=C(\C#N)c2c[nH]c3ccccc23)cc1 | – | 19 µM (active) |
| O=C1C2C3C=CC(C3)C2C(=O)N1c1ccc(S(=O)(=O)Nc2nccs2)cc1 (stereo not given) | 0.747 | – |
| O=c1ccc2cc(S(=O)(=O)N3CCN(c4ccccc4)CC3)ccc2o1 | -0.908 | – |
| CC(=O)c1ccc(N2CCN(c3nc4c(S(=O)(=O)c5ccccc5)nnn4c4ccc(Cl)cc34)CC2)cc1 | 1.59 | – |
| CC(C)c1ccc(-c2nn[nH]n2)cc1 | – | 6.01 µM (active) |
| COc1ccc(/C=C(\NC(=O)c2ccc(OC)c(OC)c2)C(=O)NCCc2c[nH]c3ccccc23)cc1 | 2.65 | – |
| C=CCn1c(C)cc(C(=O)CN2C(=O)c3ccccc3C2=O)c1C | – | 1.51 µM (active) |
